The list is not random: actives were taken first. Their share in the collection is about 6.1%.
DRD3 agonist: agonists of human D3 dopamine receptor; AID 652048; max activation, %; 410,000 tested, 0.58% active; P35462; D3R DiscoveRx beta-arrestin cells, luminescence, 90 min; in the data active means max activation above about 30%
Target sequence (P35462 whole entry, looked up): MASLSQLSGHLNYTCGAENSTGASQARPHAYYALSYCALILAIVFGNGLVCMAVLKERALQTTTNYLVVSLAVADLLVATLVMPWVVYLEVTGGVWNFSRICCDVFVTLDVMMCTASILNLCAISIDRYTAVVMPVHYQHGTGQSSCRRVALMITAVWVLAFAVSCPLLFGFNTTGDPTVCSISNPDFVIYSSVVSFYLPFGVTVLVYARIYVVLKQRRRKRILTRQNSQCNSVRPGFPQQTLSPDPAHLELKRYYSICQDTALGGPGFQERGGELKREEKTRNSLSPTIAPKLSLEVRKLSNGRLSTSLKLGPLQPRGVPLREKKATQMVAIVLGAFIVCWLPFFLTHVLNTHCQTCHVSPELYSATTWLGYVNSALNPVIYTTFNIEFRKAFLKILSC
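Agonist mode: compounds and dopamine controls were applied to plated cells for 90 min at 37 degrees C after an overnight attachment at 1500 cells/well. Luminescent read-out followed 30 - 60 minutes at room temperature with DiscoveRx detection reagent.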
D3 antag: blocks the human D3 dopamine receptor; P35462; 360,000 tested, 2.5% active; D3R cells, DiscoveRx beta-arrestin luminescence, antagonist mode; hits give low values; max response, negative = inhibition, %; in the data active means max response below about -50%; inconclusive means no clear call, values can overlap the other calls
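Cells expressing the human receptor were seeded at 1500 cells/well, incubated overnight at 37 degrees C in 5% CO2, then exposed to library compounds with dopamine controls for 90 minutes at 37 degrees C before luminescent detection.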
D1 antag: antagonists of human D1 dopamine receptor; HEK293 TREx D1 cells, calcium flux, dopamine EC80; hits give low values; AID 504652; 360,000 tested, 3.2% active; activity change, negative = inhibition, % at 10 µM; in the data active means activity change below about -30%
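HEK293 T-REx cells expressing inducible, force-coupled D1 receptor; no-wash Ca dye, 30–90 min RT. Cmpd → 180 s read at 1 Hz → EC80 DA → 180 s read.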
D1 agonist: agonists of human D1 dopamine receptor; AID 504660; HEK293 T-REx D1 cells, calcium flux, agonist mode; 360,000 tested, 1% active; P21728; activation, % at 2 µM; in the data active means activation above about 30%
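Tetracycline-induced HEK293 TREx D1 cells, force-coupled to calcium signalling, were dye-loaded with a no-wash calcium kit. Compound was pin-added after a 10 s baseline. Fluorescence was read kinetically at 1 cycle/s for 180 s, with calcium rises flagged as agonism.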
D1 potentiator: potentiators of human D1 dopamine receptor | AID 504651 | 360,000 tested, 0.036% active | potentiation, % at 10 µM | HEK293 TREx D1 cells, calcium flux, dopamine EC20 potentiation; in the data active means potentiation above about 30%
Of the large screens only hits and unclear results are named; the others gave an inactive call.

O=C(c1cc(C(=O)NCc2ccccc2)c(=O)n(Cc2ccccc2)c1)c1cc(Br)ccc1O	none
CN1C(=O)/C(=C/c2ccc(N3CCCCCC3)o2)C(=O)NC1=S	D3 antag -56
CNC(C)C(O)c1ccc(O)cc1 (stereo not drawn)	none (no result: D3 antag, D1 antag, D1 agonist, D1 potentiator)
Cc1ccc(O)c(C(=O)c2cc(C(=O)NCc3ccccc3)c(=O)n(Cc3ccccc3)c2)c1	D3 antag -68.6
C[C@@H](Cc1ccccc1)N(C)C	none (no result: D3 antag, D1 antag, D1 agonist, D1 potentiator)
CC(NCc1ccc(Cl)c(Cl)c1)C(O)c1ccccc1 (stereo not drawn)	D3 antag -65.0
Cc1ccc(S(=O)(=O)Nc2cc(C(=O)N3CCC4(CC3)OCCO4)ccc2N2CCCCC2)cc1	D3 antag -54.4
CCOc1cc(C)cc2oc(=O)c3c(c12)CCCC3	none
NCCc1c[nH]c2ccccc12	D3 antag inconclusive
COC(=O)C1=C(c2ccc(F)cc2OCc2ccccc2)C[C@@H]2CC[C@H]1N2C(=O)NCCOc1ccccc1	none
CN1CC(C(=O)c2ccc([N+](=O)[O-])cc2)C(c2ccc(Cl)cc2)C1 (stereo not drawn)	D3 antag -59
COc1ccc(C2NCc3ccc4c(c3-n3cccc32)OCO4)cc1O (stereo not drawn)	D1 antag -36, D1 agonist 55
COc1ccccc1CN1CCCCC1c1cccnc1 (stereo not drawn)	DRD3 agonist 32.9
CC(=O)Nc1cc(C(=O)N2CCC3(CC2)OCCO3)ccc1S(=O)(=O)c1ccc(Cl)cc1	D1 antag -87.2
COC(=O)C1=C(c2ccc(OCc3ccccc3)cc2)C[C@@H]2CC[C@H]1N2C(=O)NC1CCN(Cc2ccccc2)CC1	D3 antag -94.3
COC(=O)C1=C(c2ccccc2OCc2ccccc2)C[C@@H]2CC[C@H]1N2C(=O)NCCOc1ccc(OC)cc1	D3 antag inconclusive, D1 antag -37.6
CCN(CCO)c1ccc(N=Cc2c(O)n(C)c(=S)[nH]c2=O)cc1	D1 agonist 75
COC(=O)C1=C(c2ccccc2OCc2ccccc2)C[C@@H]2CC[C@H]1N2C(=O)NCCOc1ccccc1	D1 antag -30.6
CC(C)CCn1c(N)c(C(=O)OCC2CCCO2)c2nc3ccccc3nc21 (stereo not drawn)	D1 antag -36.0
NC(=O)c1c(Br)n(C2OC(CO)C(O)C2O)c2ncnc(N)c12 (stereo not drawn)	none (no result: D1 antag, D1 agonist, D1 potentiator)
C[C@@H]1O[C@@H](O[C@@H]2C=C3CCC4C(CC[C@]5(C)[C@@H](c6ccc(=O)oc6)CC[C@]45O)[C@@]3(C)CC2)[C@H](O)[C@H](O)[C@H]1O (stereo partly drawn)	none
O=C(Nc1cccc(C(F)(F)F)c1)OC1CN2CCC1CC2 (stereo not drawn)	none
C[n+]1c(-c2ccccc2)cc(CCCCc2cc(-c3ccccc3)[n+](C)c(-c3ccccc3)c2)cc1-c1ccccc1	D3 antag -73
COc1ccc(OCC(=O)N2CCN(Cc3cc(=O)n4nc(-c5ccccc5C)sc4n3)CC2)cc1	none (no result: D3 antag)
COc1ccccc1OP(=O)(Nc1ccc(Br)cc1)Oc1ccccc1OC	D1 antag -47
c1ccc2[nH]c(CCNC3CCCCC3)nc2c1	D3 antag -53
O=C(CN1C(=O)CN=C(c2ccccc2)c2ccccc21)NCc1ccco1	D3 antag -61
Nc1c(C(=O)Nc2ccc(Cl)c(C(F)(F)F)c2)sc2nc3c(cc12)N1CCC3CC1	none (no result: D3 antag)
O=S(=O)(O)C(F)(F)C(F)(F)C(F)(F)C(F)(F)C(F)(F)C(F)(F)C(F)(F)C(F)(F)F	none (no result: D3 antag, D1 antag, D1 agonist, D1 potentiator)
O=S1(=O)N(Cc2ccccc2)CCCN1Cc1cccc(Cl)c1	none (no result: D3 antag)
O=C(Nc1ccon1)c1cccn(Cc2cccc([N+](=O)[O-])c2)c1=O	none (no result: D3 antag, D1 antag)
CCOC(=O)C1(CCc2ccccc2)CCN(Cc2cccc3cnccc23)CC1	D1 antag -45
O=C(O)CCCCCCNC1c2ccccc2CCc2ccccc21	none (no result: D3 antag, D1 antag, D1 agonist, D1 potentiator)
Cc1ccsc1C(=O)C1CCCN(Cc2cnc(N3CCCC3)s2)C1 (stereo not drawn)	D3 antag -78.8
COc1cccc(C(=O)C2CN(C)CC2c2ccc(Cl)cc2)c1 (stereo not drawn)	none
CC(=O)[C@H]1CC[C@H]2[C@@H]3CC[C@H]4C[C@H](O)CC[C@]4(C)[C@H]3C(=O)C[C@]12C	none
c1ccc2c(N3CCNCC3)nsc2c1	D3 antag -70.4
Cn1c2ccccc2c2cnn(CC(=O)N3CCC4(CC3)OCCO4)c(=O)c21	D1 antag -31.5 (no result: DRD3 agonist, D3 antag)
O=C1C=C2C=C[C@@H]3C[C@@]2(O1)[C@H]1CCCCN31	none (no result: D3 antag, D1 antag, D1 agonist, D1 potentiator)
CCOC(=O)C1CCCN(c2ccc([N+](=O)[O-])c3nonc23)C1 (stereo not drawn)	D1 agonist 752.3
COC(=O)C1=C(c2ccc(OCc3ccccc3)cc2)C[C@@H]2CC[C@H]1N2C(=O)NCCN1CCOCC1	none (no result: D1 antag, D1 agonist, D1 potentiator)
Cc1cc(O)c2c3c(c(=O)oc2c1)CCC(C)C3 (stereo not drawn)	D1 antag -35, D1 agonist 37
CCOCCCNC(=O)CN1C2CCC1CC(O)(c1ccc(OC)cc1)C2 (stereo not drawn)	D3 antag -72.3
Cc1ccc(/C=C2\C(=O)NC(=S)N(c3cccc(F)c3)C2=O)o1	none
S=C(SSC(=S)N1CCCCC1)N1CCCCC1	none (no result: D3 antag, D1 antag, D1 agonist, D1 potentiator)
O=CC=O	none (no result: D3 antag, D1 antag, D1 agonist, D1 potentiator)
CCN1CCN(c2cn[nH]c(=O)c2Cl)CC1	D3 antag -75
CN1C(=O)/C(=C\c2ccc(N3CCCCC3)o2)C(=O)NC1=S	D3 antag inconclusive, D1 agonist 33
CCOc1cc(CNC(C)C(O)c2ccccc2)cc(Cl)c1OCC (stereo not drawn)	D1 agonist 38.5
COCCCN1CCN(c2nnc3n2-c2sc(Br)cc2C(c2ccccc2Cl)=NC3)CC1	D3 antag -56.5
O=c1[nH]c(O)c(C=Nc2ccccc2[N+](=O)[O-])c(=O)[nH]1	D1 antag -47.0 (no result: DRD3 agonist, D3 antag)
CC(C)[C@H]1C(=O)O[C@H](C(C)C)C(=O)N(C)[C@@H](C(C)C)C(=O)O[C@H](C(C)C)C(=O)N(C)[C@@H](C(C)C)C(=O)O[C@H](C(C)C)C(=O)N1C	D1 antag -32.7, D1 agonist 53.1
NCc1cccnc1	none (no result: D3 antag, D1 antag, D1 agonist, D1 potentiator)
COc1ccc(C(=O)C2CCCN(Cc3ccc(F)cc3F)C2)cc1F (stereo not drawn)	D1 antag -32
C/C(=C\c1ccc(N(C)C)cc1)[N+](=O)[O-]	none
